Rows were chosen to be rich in hits. Some 4% of all compounds tested hit in one or more screens of this group.
TROY signal inh = blocks TROY-dependent signaling in reporter cells; Q293 LMP1-TROYcd NF-kB luciferase reporter, 4 h; inhibition, % at 10 µM; actives 0.98% (n = 360,000);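 active = compounds whose plate-normalised and pattern-corrected inhibition of the luciferase reporter signal at the single screening dose is 50% or more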
HIF-2a inh = inhibitors of HIF-2a; 786-0 RCC cells HIF-2a reporter, luciferase luminescence, overnight; inhibition, % at 18.8 µM; actives 0.72% (n = 360,000); AID 624352;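 active = inhibition of the luminescence signal of 40% or more relative to plate controls, in a single-dose primary screen at 18.75 µM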
TWEAK Fn14 block = blocks TWEAK-Fn14 interaction in a reporter cell assay. TWEAK-stimulated Fn14 reporter cells, luciferase luminescence, 8 h. inhibition, % at 10 µM. actives 2% (n = 360,000); in the data active = inhibition above about 50%
KKLEB tox = CF airway cell cytotoxicity counter-screen. activity change (cytotoxicity), % at 5 µM. KKLEB CF airway cells viability, ATPlite luminescence, overnight; active compounds read low; cells stimulated with P. aeruginosa culture filtrate. AID 602141. actives 0.36% (n = 360,000);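 active = corrected activity change at or below -50% at 5 µM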
CF NFkB inh = inhibitors of cystic fibrosis induced NF-kB | KKLEB NF-kB-GFP reporter, PAF-induced, GFP fluorescence overnight | inhibition, % at 5 µM | actives 0.86% (n = 360,000) | AID 588850;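 active = at least 50% inhibition at 5 µM, scaled per plate between neutral and stimulator controls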;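 also: PAF is a Pseudomonas aeruginosa culture filtrate used as stimulus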
Peg3 promoter = Peg3 promoter activity inhibition; HeLa PEG-Prom luciferase reporter, luminescence, overnight; inhibition, % at 20 µM; actives 1.7% (n = 360,000); AID 588405;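 active = inhibition of at least 50% at 20 µM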
Of the large screens only hits and unclear results are named; the others gave an inactive call; ! = not confirmed by another sample.

O=C(c1[nH]ncc1-c1cccc(Br)c1)C1CO1 (configuration not stated)	TWEAK Fn14 block 54
COC(=O)c1cc(C)sc1NC(=O)c1ccco1	none
NC(=O)N/N=C/c1c(F)c(F)c(F)c(F)c1F	none
COc1ccc(C2CC(c3cccc(Cl)c3)=NN2c2ccc(S(N)(=O)=O)cc2)cc1 (configuration not stated)	Peg3 promoter 54
CC(=O)Nc1ccc(NC(=O)CNC(=O)c2sc3ccccc3c2Cl)cc1	none
Cc1cccc(CNc2ncnc3ccc(-c4ccc5c(c4)OCCO5)cc23)c1	none
O=C(NCCS(=O)(=O)N1CCN(c2ccccc2F)CC1)C1CC(=O)N(c2ccc(F)cc2)C1 (configuration not stated)	none
C[C@@H](CN1C2=NC[C@H](C)N2C[C@H]1Cc1ccc(O)cc1)NC(=O)CCC1CCCCC1	none
CCN1/C(=C/c2ccc3ccccc3[n+]2CC)C=Cc2ccccc21	TROY signal inh 52.1, HIF-2a inh 66.2, TWEAK Fn14 block 55.5, Peg3 promoter 86.5
CCS(=O)CC(=O)Nc1c(-c2ccccc2)oc2ccccc2c1=O (configuration not stated)	none
COC(=O)c1sc(S(=O)(=O)N2CC(C)OC(C)C2)c(C(=O)OC)c1C (configuration not stated)	none
CCCC(O)(c1ccc(Cl)cc1)C(CN1CCOCC1)c1ccc(Cl)cc1 (configuration not stated)	Peg3 promoter 58
CCOC(=O)CCNc1n[nH]c(=O)[nH]c1=O	none
CCCCCCc1cc2cc(S(=O)(=O)c3ccc(F)c(Cl)c3)c(=O)oc2cc1O	TROY signal inh 58, TWEAK Fn14 block 54, KKLEB tox -72, CF NFkB inh 60
CCCCOc1ccc(C(=O)Nc2ccc(N3CCN(C(C)=O)CC3)cc2)cc1	none
O=C(NNc1nc2ccc(Cl)cc2s1)c1cc(-c2cccs2)nc2ccccc12	TWEAK Fn14 block 58, Peg3 promoter 87
O=C(Nc1ccc(F)cc1)c1nn(-c2ccccc2)c(=O)cc1Cl	TWEAK Fn14 block 55, Peg3 promoter 99
O=C(NCc1cccc(Cl)c1)C1CCCO1 (configuration not stated)	none
CCN(CC)C(=O)CSC(Nc1ccc(F)cc1)=C(C#N)C#N	none
CCC1CCCCN1CCCNC(=O)c1ccc(/C=C2/Sc3ccccc3NC2=O)cc1 (configuration not stated)	Peg3 promoter 99
CC(C)c1ccc(NC(=O)Nc2nc(C(N)c3ccccc3)cs2)cc1 (configuration not stated)	Peg3 promoter 110
Cc1[nH]c(C)c(S(=O)(=O)N2CCN(c3ccccc3)CC2)c1C(=O)N1CCCC1	none
CCc1cccc2c1NC(=O)C21N2CCCC2C(C(=O)c2ccc3ccccc3c2)C12C(=O)Nc1ccccc12 (configuration not stated)	none
CCCCCCCCCCS(=O)(=O)N/N=C/c1ccc([N+](=O)[O-])cc1	TROY signal inh 51.0
COc1cc(C=C(c2nc3ccccc3s2)c2nc3ccccc3s2)cc(OC)c1O	none
N#C/C(=C\c1ccc(-c2ccc(F)cc2)o1)C(=O)Nc1nc(-c2cccs2)cs1	none
COc1ccccc1NC(=O)N1c2ccccc2NC(=O)CC1C (configuration not stated)	none
CCOc1ccc(-c2cnc3ccccc3n2)cc1	TROY signal inh 63, HIF-2a inh 71, TWEAK Fn14 block 94
O=C(CCC(F)(F)F)N1CCC(CO)(CCc2ccccc2)CC1	none
CC(C)C[C@H]1CNC(=S)N1CC1CCCN1C[C@H](CC(C)C)N1C[C@H](Cc2ccc(O)cc2)N(CC2CCCCC2)C1=S (some centres not stated)	Peg3 promoter 78
CCCCC1CCC(C(=O)N(CCC(C)C)c2c(N)n(CCCC)c(=O)[nH]c2=O)CC1 (configuration not stated)	Peg3 promoter 98
Cc1ccc(C(=O)Oc2cc(C)n(C)c(=O)c2)cc1	TWEAK Fn14 block 54.0
CC(/C=N\N1CCN(c2ccc(Cl)cc2)CC1)=C\c1ccccc1	TROY signal inh 62.4
C#CCN(C[C@@H]1[C@@H](OC(=O)NCc2ccccc2F)[C@@H](OC(=O)NCc2ccccc2F)Cn2c(=O)n(CCCCCC)c(=O)n21)S(=O)(=O)c1ccc(C)cc1	none
COc1cccc(/C=C2/Sc3ccc(C(=O)NCCN4CCCC4)cc3NC2=O)c1	Peg3 promoter 91
CCC1CN(S(=O)(=O)c2cc(-c3cc(C)no3)ccc2OC)c2cc(C)ccc2O1 (configuration not stated)	none
COCCn1c(N)c(C(=O)NCC2CCCO2)c2nc3ccccc3nc21 (configuration not stated)	none
COc1ccc(NC(=O)c2c(Nc3ccccc3)sc(C(=O)c3ccc(F)cc3)c2N)cc1	TWEAK Fn14 block 52.0, KKLEB tox -53.2
CCO[C@@H]1OC(C(=O)Nc2ccccc2)=C[C@H](c2ccc(C(F)(F)F)cc2)[C@H]1CCCO	none
COC(=O)CSc1ccccc1C(=O)OC	none
COCCN(C(=O)CCC(=O)Nc1cc(C)on1)C(C(=O)NC1CCCC1)c1ccccc1C (configuration not stated)	none
Cc1c(C(=O)Nc2ccc3c(c2)OCCO3)cnn1C	TROY signal inh 73, TWEAK Fn14 block 91
CCC(CC)C(=O)Nc1cccc(C(=O)Nc2ccc(S(=O)(=O)Nc3ccc(C)cc3)cc2)c1	TROY signal inh 54
c1ccc(N2CCN(c3nc4cc5c(cc4s3)OCCO5)CC2)cc1	none
CC(=O)OC[C@]12CC[C@H]3[C@@](C)(CC[C@H]4C(C)(C)CCC[C@]34C)[C@@H]1CC(C1=CC(=O)OC1O)O2 (some centres not stated)	TROY signal inh 88.2, HIF-2a inh 88.9, TWEAK Fn14 block 107.7, KKLEB tox -80.9, CF NFkB inh 92.2, Peg3 promoter 105.3
Cc1nc2c(-c3ccc(F)cc3)cnn2c(N)c1-c1ccc(F)cc1	TROY signal inh 73.6, TWEAK Fn14 block 77.8
Cc1ccc(-c2nc(-c3ccccn3)no2)cc1[N+](=O)[O-]	TWEAK Fn14 block 62
Cc1ccc(S(=O)(=O)/N=C2\C=C(NS(=O)(=O)c3ccccc3)C(=O)c3ccccc32)cc1	CF NFkB inh 73
O=C(NCCCl)Nc1ncn[nH]1	Peg3 promoter 100
Cc1ccc(OCCNC(=O)c2cccc(S(=O)(=O)NCc3ccccc3)c2)cc1	TROY signal inh 67.0
O=C(Nc1ccc(CN2CCOCC2)cc1)c1cc2ccccc2o1	none
C=CCc1cc(C(=O)N2CCCCC2)ccc1O	CF NFkB inh 50.8
O=C1c2cccnc2C(=O)N1C1CCCCC1	none
Cc1ccnc(NC(=O)c2cc3ccccc3oc2=O)c1	TWEAK Fn14 block 59.6
CN(C)S(=O)(=O)c1ccc(C(=O)N(c2ccccn2)c2ccccn2)cc1	none
Cc1cccnc1NC(=O)c1cc2ccccc2oc1=O	TWEAK Fn14 block 80
CCn1c(=O)n(Cc2ccco2)c(=N)c2c3c(sc21)COC(C)(C)C3	none
CC(=O)Nc1nc(C)c(-c2csc(Nc3cccc([N+](=O)[O-])c3)n2)s1	TWEAK Fn14 block 59.1, CF NFkB inh 85.5
Cc1cc(C(=O)Cn2nnc3ccccc3c2=O)c(C)n1Cc1cccs1	none
CCN(CC)C(=O)CSc1n[nH]c(=S)n1N	TWEAK Fn14 block 84.0
CN1CCN(C(=O)c2ccccc2N(Cc2ccccc2)S(C)(=O)=O)CC1	TWEAK Fn14 block 72.0
COc1ccc(CNC(=O)C2CC(=O)N(c3ccc(OCC(=O)N4CCCCC4)cc3)C2)cc1 (configuration not stated)	TROY signal inh 58
O=C(O)CCC(=O)Nc1nnc(C(F)(F)F)s1	none
O=C(Nc1ccc2nc(-c3ccco3)c(-c3ccco3)nc2c1)NC1CC1	TWEAK Fn14 block 73
O=C(O)CCNc1ccc(NCCC(=O)O)c2c1C(=O)c1ccccc1C2=O	none
Cn1c(NCc2ccncc2)nc2cc(-c3ccsc3)sc2c1=O	none
COc1ccc(C(C)(C)C)cc1NC(=O)CCNC(=O)c1ccco1	TWEAK Fn14 block 91

Screens (PubChem)
